Laboratory results as given in publication PMC6602471.
The full ranking holds about 1,300 sequences; the median of “log fluorescence intensity” is about 8.9, and the highest 2% start at about 13. This is one part of a sample in which the highest values are shown more often than they occur.

These sequences were tested against T1, ELK1 (Homo sapiens, UniProt P19419 1-428) (assay: custom PBM; custom protein-binding microarray; buffer, salt, pH and temperature not stated; high values mean tight binding). Settings: dsDNA, one strand shown.
T1 sequence: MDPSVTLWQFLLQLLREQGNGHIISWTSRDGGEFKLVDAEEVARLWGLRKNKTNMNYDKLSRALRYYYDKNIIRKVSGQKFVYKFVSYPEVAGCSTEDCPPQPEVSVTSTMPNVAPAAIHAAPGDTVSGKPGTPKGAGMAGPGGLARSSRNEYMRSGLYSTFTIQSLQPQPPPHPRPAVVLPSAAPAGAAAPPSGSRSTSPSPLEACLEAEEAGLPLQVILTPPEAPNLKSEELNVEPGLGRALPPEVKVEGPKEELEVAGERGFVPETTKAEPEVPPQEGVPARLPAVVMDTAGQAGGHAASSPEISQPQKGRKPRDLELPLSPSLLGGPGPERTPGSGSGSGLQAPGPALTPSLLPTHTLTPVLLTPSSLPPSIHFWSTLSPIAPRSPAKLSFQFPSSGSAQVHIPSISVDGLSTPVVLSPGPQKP

**Q.** With “CTGAAGTGTCGTAAACGTCGGATATCCGGTTCTTCTGTCTTGATTCGCTTGACGCTGCTG” as the sequence, how does the binding signal read?
**A.** 12.3 log fluorescence intensity

**Q.** With “CGGAAGTGTCGTAAACGTCGGATATCCGGTTGTTCTGTCTTGATTCGCTTGACGCTGCTG” as the sequence, how does the binding signal read?
**A.** 12.5 log fluorescence intensity

**Q.** With “CGGAAGTGACGTAAACGTCGGATATCCGGTTCTTCTGTCTTGATTCGCTTGACGCTGCTG” as the sequence, how does the binding signal read?
**A.** 12.3 log fluorescence intensity

**Q.** With “GGAAAAAGGCCCAGGGTAACACCGGAAGTGGGCGTAGTCTTGATTCGCTTGACGCTGCTG” as the sequence, how does the binding signal read?
**A.** 10.9 log fluorescence intensity

**Q.** “CGGAAGTGTCGTAAACGTCGGATATCCGGTTCGTCTGTCTTGATTCGCTTGACGCTGCTG” was tested. Which binding signal did it give?
**A.** 12.4 log fluorescence intensity

**Q.** “CACAATTTTTACAGTAATGTAGCACGCGTAGCTCCTGTCTTGATTCGCTTGACGCTGCTG” was tested. Which binding signal did it give?
**A.** 9.06 log fluorescence intensity

**Q.** How did the binding signal turn out when “GTGTATAGGATCCCATCCAACACACGTGTTCAAATGGTCTTGATTCGCTTGACGCTGCTG” was run?
**A.** 8.97 log fluorescence intensity

**Q.** How did the binding signal turn out when “CACAATATTTACAGTAATGTAGCACGCGTAACTCCTGTCTTGATTCGCTTGACGCTGCTG” was run?
**A.** 8.95 log fluorescence intensity

**Q.** With “CGGAAGTGTCGTAAACTTCGGATATCCGGTTCTTCTGTCTTGATTCGCTTGACGCTGCTG” as the sequence, how does the binding signal read?
**A.** 12.3 log fluorescence intensity

**Q.** How did the binding signal turn out when “GCTGCTGCGGTGCATAGCCCACCGGATGTGACCCCGGTCTTGATTCGCTTGACGCTGCTG” was run?
**A.** 10.4 log fluorescence intensity

**Q.** With “CGGAAGTGTTGTAAACGTCGGATATCCGGTTCTTCTGTCTTGATTCGCTTGACGCTGCTG” as the sequence, how does the binding signal read?
**A.** 12 log fluorescence intensity

**Q.** How did the binding signal turn out when “GGAAAAAGGCCCAGGGTAACACAGGAAGTGGGCTTAGTCTTGATTCGCTTGACGCTGCTG” was run?
**A.** 9.55 log fluorescence intensity

**Q.** With “GATGAATTTCTGCCCTTATTCGCACGTGCCATAACAGTCTTGATTCGCTTGACGCTGCTG” as the sequence, how does the binding signal read?
**A.** 8.9 log fluorescence intensity

**Q.** With “GGAAAAAGGCCCAGGGTAACACCGGAAGCGGGCTTAGTCTTGATTCGCTTGACGCTGCTG” as the sequence, how does the binding signal read?
**A.** 10.5 log fluorescence intensity

**Q.** “CGGAAGTGTCGTAAACGTCGGATATCCGGTTCTACTGTCTTGATTCGCTTGACGCTGCTG” was tested. Which binding signal did it give?
**A.** 12.4 log fluorescence intensity

**Q.** “CGGAAGTATCGTAAACGTCGGATATCCGGTTCTTCTGTCTTGATTCGCTTGACGCTGCTG” was tested. Which binding signal did it give?
**A.** 12 log fluorescence intensity

**Q.** For “CGGAAGTGTAGTAAACGTCGGATATCCGGTTCTTCTGTCTTGATTCGCTTGACGCTGCTG”, which binding signal is on record?
**A.** 12.1 log fluorescence intensity

**Q.** For “GTGTATAGGATCCCATCCAACACACGTATTAAAATGGTCTTGATTCGCTTGACGCTGCTG”, which binding signal is on record?
**A.** 9.05 log fluorescence intensity

**Q.** How did the binding signal turn out when “CTGGGACTTGACCCAACTCTGCTACGTGGGTCGTTTGTCTTGATTCGCTTGACGCTGCTG” was run?
**A.** 8.94 log fluorescence intensity

**Q.** “TAAAGGGAAGACGGTTGTGGTTGTTCCGGGTATTAAGTCTTGATTCGCTTGACGCTGCTG” was tested. Which binding signal did it give?
**A.** 10.5 log fluorescence intensity

**Q.** Which binding signal does the source give for “TCCGGCTACCAGCTCCACCCACTTCAGGCCTTGTCGGTCTTGATTCGCTTGACGCTGCTG” here?
**A.** 9.01 log fluorescence intensity

**Q.** Which binding signal does the source give for “CACAATTTTAACAGTAATGTAGCACGCGTAACTCCTGTCTTGATTCGCTTGACGCTGCTG” here?
**A.** 8.9 log fluorescence intensity

**Q.** How did the binding signal turn out when “GATTTATTTCTGCCCTTATTCGCACGTGCCATAACAGTCTTGATTCGCTTGACGCTGCTG” was run?
**A.** 8.91 log fluorescence intensity

**Q.** For “TAAAGGGACGACGGTTGTGGTAGTTCCGGGTATTAAGTCTTGATTCGCTTGACGCTGCTG”, which binding signal is on record?
**A.** 11.3 log fluorescence intensity

**Q.** With “GCTGCTGCGGTGCTTACCCCACCGGATGTGACCCCGGTCTTGATTCGCTTGACGCTGCTG” as the sequence, how does the binding signal read?
**A.** 10.2 log fluorescence intensity

**Q.** “CTGCATAGGACTTCTTCCCTGAAGCAATTGATAACCGTCTTGATTCGCTTGACGCTGCTG” was tested. Which binding signal did it give?
**A.** 8.94 log fluorescence intensity

**Q.** How did the binding signal turn out when “TAAAGGGAACACGGTTGTGGTAGTTCCGGGTATTAAGTCTTGATTCGCTTGACGCTGCTG” was run?
**A.** 11.2 log fluorescence intensity

**Q.** How did the binding signal turn out when “GGAATAAGGCCCAGGGTAACACCGGAAGTGGGCTTAGTCTTGATTCGCTTGACGCTGCTG” was run?
**A.** 10.9 log fluorescence intensity

**Q.** Which binding signal does the source give for “GGAAAAAGGCCCAGGGTACCACCGGAAGTGGGCTTAGTCTTGATTCGCTTGACGCTGCTG” here?
**A.** 11.1 log fluorescence intensity

**Q.** With “TAAAGGGAAGACGGTTGTGGTAGGTCCGGGTATTAAGTCTTGATTCGCTTGACGCTGCTG” as the sequence, how does the binding signal read?
**A.** 8.98 log fluorescence intensity

**Q.** With “GCTGCTGCGGTGCATACCCCACCGGATGTGCCCCCGGTCTTGATTCGCTTGACGCTGCTG” as the sequence, how does the binding signal read?
**A.** 10.2 log fluorescence intensity

**Q.** How did the binding signal turn out when “CAGCAGAGGACTTCTTCCCTGAAGCAATTGATAACCGTCTTGATTCGCTTGACGCTGCTG” was run?
**A.** 8.97 log fluorescence intensity

**Q.** With “GTGTATAGGATCCCATCCAACACACGGGTTAAAATGGTCTTGATTCGCTTGACGCTGCTG” as the sequence, how does the binding signal read?
**A.** 8.95 log fluorescence intensity

**Q.** “TATTAATTTCTGCCCTTATTCGCACGTGCCATAACAGTCTTGATTCGCTTGACGCTGCTG” was tested. Which binding signal did it give?
**A.** 8.91 log fluorescence intensity

**Q.** For “TAAAGGGAAGACGGATGTGGTAGTTCCGGGTATTAAGTCTTGATTCGCTTGACGCTGCTG”, which binding signal is on record?
**A.** 12.6 log fluorescence intensity

**Q.** How did the binding signal turn out when “GGGAAGTGTCGTAAACGTCGGATATCCGGTTCTTCTGTCTTGATTCGCTTGACGCTGCTG” was run?
**A.** 12.6 log fluorescence intensity

**Q.** “TACTGACTTTTATATGCGAATGCACATGAATAGACCGTCTTGATTCGCTTGACGCTGCTG” was tested. Which binding signal did it give?
**A.** 8.97 log fluorescence intensity

**Q.** Which binding signal does the source give for “TGGAAGTGTCGTAAACGTCGGATATCCGGTTCTTCTGTCTTGATTCGCTTGACGCTGCTG” here?
**A.** 12.5 log fluorescence intensity

**Q.** How did the binding signal turn out when “CACTATTTTTACAGTAATGTAGCACGCGTAACTCCTGTCTTGATTCGCTTGACGCTGCTG” was run?
**A.** 8.94 log fluorescence intensity

**Q.** For “CGGAAGTGTCGTAAACGTCGGATATCCGGTTCTTTTGTCTTGATTCGCTTGACGCTGCTG”, which binding signal is on record?
**A.** 12.5 log fluorescence intensity

**Q.** With “CGGAAGTGTCGTAAACGTCGGATATCCGGTTCTCCTGTCTTGATTCGCTTGACGCTGCTG” as the sequence, how does the binding signal read?
**A.** 12.6 log fluorescence intensity

**Q.** How did the binding signal turn out when “CGGAAGTGTGGTAAACGTCGGATATCCGGTTCTTCTGTCTTGATTCGCTTGACGCTGCTG” was run?
**A.** 12 log fluorescence intensity

**Q.** Which binding signal does the source give for “GTGTATAGGATCCCATCCAACACACCTGTTAAAATGGTCTTGATTCGCTTGACGCTGCTG” here?
**A.** 8.91 log fluorescence intensity

**Q.** Which binding signal does the source give for “CAGCATAGGACTTCTTCCCTGAAGAAATTGATAACCGTCTTGATTCGCTTGACGCTGCTG” here?
**A.** 8.96 log fluorescence intensity

**Q.** How did the binding signal turn out when “CTGGGACATGACCCAACTCTGCCACGTGGGTCGTTTGTCTTGATTCGCTTGACGCTGCTG” was run?
**A.** 8.96 log fluorescence intensity

**Q.** Which binding signal does the source give for “CGGAAGTGTCGTAAACATCGGATATCCGGTTCTTCTGTCTTGATTCGCTTGACGCTGCTG” here?
**A.** 12.6 log fluorescence intensity

**Q.** How did the binding signal turn out when “CGGAACTGTCGTAAACGTCGGATATCCGGTTCTTCTGTCTTGATTCGCTTGACGCTGCTG” was run?
**A.** 12.5 log fluorescence intensity
